Results on 96 compounds are retold here after PubChem BioAssay AID1822 (The Scripps Research Institute Molecular Screening Center, 2009).

Among all 290,000 compounds or so, about 3,500 (1.2%) were called active. The sample holds actives, similar compounds and a random draw of the others, so the mix is not that of the screen. Unmarked numbers belong to inactive results.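 The calls were made as follows: active = inhibition above the campaign mean inhibition over all tested compounds plus 3 SD (cut at about 28% in these data); inactive = the rest.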

The assay deals with M18 aspartyl aminopeptidase (Plasmodium falciparum 3D7). Nature of the assay: PfM18AAP inhibitors, malaria aminopeptidase, primary screen, biochemical, QFRET, recombinant enzyme (AID 1822).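 Also: 0% = plate median of test compound wells and 100% = 2 mM ZnCl2.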 Particulars: H-Glu-NHMec fluorogenic cleavage, at 7.35 µM, hits give high values.
For orientation: inhibition means the relative decrease from the control value, in per cent. With `COc1ccc(OC)c(C(O)c2nc3ccccc3n2C)c1` (stereo unspecified), the inhibition is 2.35%.

For the compound `COc1ccc(NC(=O)COc2ccc(C(=O)c3ccc(F)cc3)cc2)cc1S(N)(=O)=O`, the inhibition is -0.83%.

Regarding `CS(=O)(=O)N(CC(=O)N1CCCCCC1)c1cccc(Cl)c1Cl`, the inhibition is -10.9%.

Consider `O=C(COc1ccc([N+](=O)[O-])cc1Cl)Nn1cnnc1`, for which the inhibition is 33% (active).

With `O=C(Nc1ccccc1)Nc1ccc(C(F)(F)F)cn1`, the inhibition was -2.42%.

Regarding `N#Cc1ccsc1NC(=O)CN1CCN(S(=O)(=O)c2cc(Cl)ccc2Cl)CC1`, the inhibition is -4.98%.

Regarding `COc1ccc(-c2onc3ccc(C(C)=O)cc23)cc1`, the inhibition was 13.4%.

Consider `COc1ccc2c(c1)C(C)=CC(C)(C)N2C(=O)Nc1ccccc1`, for which the inhibition is 34.2% (active).

With `O=C(OCC1O[C@@H](OC(=O)c2cc(O)c(O)c(O)c2)[C@@H](OC(=O)c2cc(O)c(O)c(O)c2)[C@@H](OC(=O)c2cc(O)c(O)c(O)c2)[C@@H]1OC(=O)c1cc(O)c(O)c(O)c1)c1cc(O)c(O)c(O)c1` (stereo partly specified), the inhibition is 41.3% (active).

Consider `C[C@H](C(=O)CC(=O)OC(C)(C)C)[C@H](O)c1ccc(C(F)(F)F)cc1`, for which the inhibition is 2.4%.

Consider `COc1cccc(C(=O)Nc2nnc(S(=O)(=O)N3CCOCC3)s2)c1`, for which the inhibition was 1.13%.

As to `Cc1c(/C=N\NC(=O)c2cc3ccccc3o2)c2ccccc2n1C`, the inhibition is 0.69%.

Consider `C/C(Cc1ccccc1)=N\NC(=O)CNC(=O)c1ccccc1Cl`, for which the inhibition was 6.33%.

With `Cc1ccnc(NC(=O)C2CCN(S(=O)(=O)c3c(C)c(C)cc(C)c3C)CC2)c1`, the inhibition is 3.42%.

As for `COc1ccc2oc(=O)cc(-c3cc4ccccc4o3)c2c1`, the inhibition was 21.1%.

Regarding `CCOc1cc(/C=N/NC(=O)CN2CCCCC2)ccc1O`, the inhibition was -2.78%.

Consider `COc1cccc(CN2CCN(Cc3ccc4cccc(F)c4n3)CC2CCO)c1` (stereo unspecified), for which the inhibition was 2.05%.

Consider `Cc1c(CC(=O)N2CCN(C(=O)C3COc4ccccc4O3)CC2)c(=O)oc2c(O)c(O)ccc12` (stereo unspecified), for which the inhibition is 56.5% (active).

`CSc1n[nH]c(=S)n1N`: the inhibition was 32.7% (active).

`COC(=O)c1c(C)oc2ccc(N(C(=O)Oc3ccccc3)S(=O)(=O)c3ccccc3)cc12`: the inhibition is -12.4%.

`COc1ccc(-c2csc(NC3OC(=O)c4ccccc43)n2)cc1` (stereo unspecified): the inhibition is 3.33%.

As for `COC(=O)NNC1=CC(=O)CC(C)(C)C1`, the inhibition is 9.27%.

`CCN1CCN(C(=O)C2CCN(S(=O)(=O)c3cc(Cl)ccc3Cl)CC2)CC1`: the inhibition was -5.08%.

Regarding `O=[N+]([O-])c1ccc(N2CCSCC2)cc1O`, the inhibition is 7.26%.

Consider `ONC(=Nc1ccccc1)c1ccccc1Cl`, for which the inhibition is 40.1% (active).

With `Oc1c(C(c2ccco2)N2CCC3(CC2)OCCO3)sc2ncnn12` (stereo unspecified), the inhibition was 35.8% (active).

With `CN(C)CCCN(C(=O)COc1ccccc1)c1nc2c(Cl)cccc2s1`, the inhibition was -2.07%.

For `CCN(CC)c1ccc(C(=O)NNC(=O)CCc2nc3ccccc3c(=O)[nH]2)cc1`, the inhibition was -7.26%.

For `OCCNc1nc2ccccc2n1-c1ncnc2sc3c(c12)CCC3`, the inhibition was -6.82%.

Consider `CC(=O)Nc1ccc(N2CCOCC2)c(C(=O)Nc2cccc(C)c2)c1`, for which the inhibition is 4.11%.

Regarding `COc1ccc(C2C3=C(CCCC3=O)N(CC(=O)O)C3=C2C(=O)CCC3)cc1`, the inhibition was 5.23%.

Turning to `CC1CCN(C(=O)CCc2nnc3ccc(NCc4ccco4)nn23)CC1`, the inhibition is 23.2%.

With `O=C(N/C(=C\c1ccc([N+](=O)[O-])cc1)C(=O)N1CCOCC1)c1cccc(Br)c1`, the inhibition was 0.07%.

`COc1cccc(/C=N/Nc2ccc(Cl)nn2)c1`: the inhibition is 18.6%.

Regarding `CSc1ccc(CCNC(=O)CS(=O)(=O)Cc2nc(-c3ccccc3F)oc2C)cc1`, the inhibition is -0.36%.

Regarding `Cc1cc(F)ccc1NC(=S)NCCc1ccccc1`, the inhibition is -8.4%.

For `CCC(C)Sc1nc2c(cnn2-c2ccc(F)cc2)c(=O)[nH]1` (stereo unspecified), the inhibition was 1.81%.

On to `CC(=O)c1ccc(NC(=O)CCc2nnc3ccc(NCc4ccco4)nn23)cc1`, for which the inhibition was 46.3% (active).

On to `N#Cc1ccccc1-n1c(N)c(C(=O)N2CCCC2)sc1=S`, for which the inhibition was 29.2% (active).

As for `CCOc1ccccc1NC(=O)NC1CCCCCCC1`, the inhibition was -2.13%.

Consider `CCOC(=O)c1c(-c2ccccc2)oc2ccc(OCC(N)=O)cc12`, for which the inhibition is 4.97%.

As to `CC(C(=O)Nc1ccc(O)c(C(=O)O)c1)N1C(=O)/C(=C/c2cccs2)SC1=S` (stereo unspecified), the inhibition was 30.4% (active).

On to `CCOC(=O)N1CCN(Cc2nc3cc(NC(=O)CC)ccc3n2CC)CC1`, for which the inhibition is -7.14%.

As for `CC(C)OCCCNC(=O)CN1C(=O)/C(=C/c2ccccc2F)Oc2ccccc21`, the inhibition is -19.2%.

Turning to `CC1CCN(C(=O)c2ccc3c(c2)NC(=O)CN3)CC1`, the inhibition is 31.9% (active).

`COc1ccccc1NC(=O)c1ccc(N2CC3CC(C2)c2cccc(=O)n2C3)c(NC(=O)c2cccnc2)c1` (stereo unspecified): the inhibition was 29.5% (active).

In the case of `CCOC(=O)c1cc(Sc2ccccc2N)cc(C(=O)OCC)n1`, the inhibition is 10.8%.

For `Cc1c(C)n(Cc2ccc(Cl)cc2)c2ccc(C(=O)NCCCN3CCOCC3)cc12`, the inhibition was -3.58%.

Take `O=C(Nc1cc(N2CCOCC2)ncn1)NC1(C(F)(F)F)Oc2ccc(Cl)cc2O1` (stereo unspecified): the inhibition was 89.4% (active).

In the case of `Cc1ccnc(SCC(N)=O)n1`, the inhibition was 3.17%.

Take `CC(=O)N1CCN(CC(c2ccccc2)c2ccccc2)CC1`: the inhibition is -8.35%.

For `NC(=S)N/N=C/c1coc2cc(Cl)ccc2c1=O`, the inhibition is 50.2% (active).

As to `Cc1ccc(CNC(=O)[C@@H](NC(=O)Cc2ccccc2)C(C)C)cc1`, the inhibition was 5.66%.

In the case of `CCn1c(SCC(=O)NNC(=O)c2ccc(OC)cc2)nnc1C(C)C`, the inhibition is 4.07%.

With `O=C(CSc1ncn[nH]1)NCc1ccc2c(c1)OCO2`, the inhibition is 5.91%.

Consider `CC(C)c1nc2sc3c(c2c(=O)n1N)CC(C)(C)OC3`, for which the inhibition was -0.21%.

With `COc1ccc(C(C(=O)NC(C)(C)C)N(Cc2ccc(F)cc2)C(=O)CCC(=O)Nc2cc(C)on2)cc1` (stereo unspecified), the inhibition was -7.57%.

Regarding `COc1ccc(Br)cc1/C=N/n1c(C)nnc1C`, the inhibition was 0.59%.

`O=C(CSc1ncn[nH]1)Nc1ccnc2ccccc12`: the inhibition was 71.8% (active).

With `Cc1ccc(C)c(N2CCN(C(=O)CCCCCn3c(=S)[nH]c4ccc(N5CCOCC5)cc4c3=O)CC2)c1`, the inhibition is 5.1%.

Take `CC(=O)N1CCOc2ccc(S(=O)(=O)N3CCN(c4cccc(C(F)(F)F)c4)CC3)cc21`: the inhibition was -2.98%.

Turning to `CCOC(=O)c1c(NC(=S)NC(=O)c2ccco2)sc2c1CCCC2`, the inhibition was 6.75%.

`[2H]C(CCOS(N)(=O)=O)c1ccccc1` (stereo unspecified): the inhibition was -1.1%.

For the compound `O=C(CN1CCN(c2ccc(F)cc2)CC1)Nc1ccccc1`, the inhibition was -7.36%.

As to `CC(=O)N1c2ccc(S(=O)(=O)N3CCC(C(=O)N4CCN(c5ccccc5)CC4)CC3)cc2CC1C` (stereo unspecified), the inhibition is 5.96%.

Take `CC(C)=C(NC(=O)c1ccccc1)C(=O)N/N=C(\C)c1ccccc1O`: the inhibition is -2.21%.

As for `O=C(NC(=S)Nc1ccc(Cl)c(C(=O)O)c1)c1cncc(Br)c1`, the inhibition is 15.9%.

On to `Cc1ccc2c(c1)sc1ncc(NC(=O)c3ccccc3)c(=O)n12`, for which the inhibition was -1.31%.

In the case of `Cc1ccc(/C=N/NC(=O)CSc2ccccn2)o1`, the inhibition was 5.97%.

Regarding `OC(c1ccc(Cl)cc1)C(CN1CCOCC1)c1ccccc1` (stereo unspecified), the inhibition is 1.27%.

With `Cc1ccc(/C=N/NC(=S)Nc2cccc(S(=O)(=O)N(C)C)c2)o1`, the inhibition was 9.59%.

Take `Cc1ccc(-c2cc(C(=O)NCc3cn(C)nc3C)c3cc(Br)ccc3n2)cc1`: the inhibition was 0.33%.

With `CNc1nnc(-c2ccco2)s1`, the inhibition was -6.9%.

As to `Cn1sc(=O)c2cc(S(=O)(=O)NC3CC3)ccc21`, the inhibition is 43% (active).

Turning to `CC1C/C(=N/NC(=O)c2cccs2)CC(C)(C)C1` (stereo unspecified), the inhibition is -19.4%.

In the case of `Cc1cccc(OCC(=O)NC2CC(C)(C)NC(C)(C)C2)c1`, the inhibition is 7.98%.

With `COCCCNC(=O)CN1C(=O)CSc2ccc(S(=O)(=O)N3CCOCC3)cc21`, the inhibition was 6.04%.

With `CC(C)Cn1c(N2CCN(C(=O)/C=C/c3ccccc3)CC2)nc2ccccc21`, the inhibition is 2%.

On to `Cc1nc(N2CCOCC2)c2c(C)c(C(=O)Nc3ccc(C(F)(F)F)cc3)sc2n1`, for which the inhibition was -14.6%.

As for `CN(c1ccc(O)cc1)c1nc(-c2cccnc2)cs1`, the inhibition is 7.5%.

Consider `CCOC(=O)CSc1nc2sc3c(c2c(=O)[nH]1)CC(C)(C)OC3`, for which the inhibition is 10.6%.

As to `Cc1cc2nc3c(=O)n(Cc4ccccc4)c(=O)[nH]c3nc2cc1N`, the inhibition is 33.3% (active).

As to `COc1ccccc1NC(=O)CCC(=O)N1CC(C)Oc2ccc(C)cc21` (stereo unspecified), the inhibition is -4.62%.

For the compound `Cc1cc(=O)[nH]c(SCC(N)=O)c1C#N`, the inhibition is 6.8%.

As for `COc1cccc(/C=N/Nc2cc(C)nc(-c3ccccc3O)n2)c1O`, the inhibition is 52.7% (active).

Take `Oc1ccc(C2Nc3cccc4cccc(c34)N2)cc1`: the inhibition was 31.7% (active).

`CN(C)/C=C1/C(=O)Nc2ccccc21`: the inhibition was 7.19%.

Take `COc1cccc(OCC(=O)NNC(=O)c2cnccn2)c1`: the inhibition is 0.44%.

`Cc1ccc(-n2[nH]c(C)c(/C=N/NC(=O)c3cccc([N+](=O)[O-])c3)c2=O)cc1C`: the inhibition is 1.83%.

`Cc1[nH]c(C)c(S(=O)(=O)N2CCC(C)CC2)c1C(=O)N1CCCC1`: the inhibition was -4.62%.

Turning to `O=C(O)c1ccccc1-c1ccccc1C(=O)Nc1ccccc1Br`, the inhibition was -9.93%.

With `O=C(CSc1ncn[nH]1)N/N=C/c1ccc(F)cc1`, the inhibition was 21.1%.

In the case of `O=C(CN1CCN(c2ccc(O)cc2)CC1)Nc1ccc(-c2ccccc2)cc1`, the inhibition is 42% (active).

As for `O=C(CCN1CCN(C/C=C/c2ccccc2)CC1)Nc1ccccc1Cl`, the inhibition is -14.5%.

As to `Cc1ccc(-n2c(C)nnc2SCC(=O)NC2CC2)cc1`, the inhibition is 6.7%.

As to `COc1ccc(CNc2nc3c(c(=O)[nH]c(=O)n3C)n2Cc2ccccc2)cc1`, the inhibition is 7.49%.
